Experimental findings from PubChem BioAssay are described below.

Unmarked numbers belong to inactive results. For some of these results: Measured potencies and affinities stand elsewhere. Active and inactive are the calls of the source. Unless noted, the rule behind the calls is not given here.

The nature of experiment [1]: antimalarial activity against Dd2 strain (AID 2302;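 active = growth inhibition above 50% at the single 2 µM test dose, taken to imply half-maximal potency below 2 µM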;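 note: 0% = DMSO untreated growth and 100% = chloroquine plus artemisinin killed control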). The conditions noted are these: P. falciparum Dd2 in RBCs, LDH growth readout, 72 h; at 2 µM; hits give high values.
Experiment [2] is described as follows: HepG2 cytotoxicity, primary screen, cytotoxicity control for P. falciparum antimalarial project, cell-based, ATP luminescence (AID 2303;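 active = inhibition above 50%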;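 note: 0% = DMSO wells and 100% = digitonin-killed cells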). Conditions: HepG2 viability, 24-48 h, at 10 µM, hits give high values.
Experiment [3] has as its target L-lactate dehydrogenase (Plasmodium falciparum (isolate CDC / Honduras)) (UniProt Q27743). The experiment can be described thus: PfLDH activity inhibition – cell lysate, 3D7 strain, counter-screen for P. falciparum growth inhibition project (AID 2304).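 Note: 0% = vehicle and 100% = reference inhibitor.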 The conditions noted are these: P. falciparum 3D7 crude extract, LDH APAD/NBT absorbance; at 2 µM; hits give high values. (In general: The purpose of a counterscreen is to sort out artefacts and off-target activity.)

Experiment [4] can be described thus: inhibition of 3D7 malaria parasite growth – strain 3D7 (AID 2306).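 Note: 0% = DMSO wells and 100% = chloroquine plus artemisinin control wells.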 The conditions noted are these: P. falciparum 3D7 erythrocytic growth, LDH absorbance, 72 h; at 2 µM; hits give high values.
Experiment [5] has as its target Calcium-dependent protein kinase 1 (Plasmodium falciparum (isolate 3D7)) (UniProt P62344). The experiment can be described thus: PfCDPK1 kinase inhibitors, biochemical, TCAMS library (AID 1159585; cut-off not given, nearly all actives have IC50 up to about 0.98 µM;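 note: inhibitors leave more ATP so luminescence rises with inhibition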). Conditions: recombinant PfCDPK1, Kinase-Glo ATP depletion luminescence. For orientation: Kinase-Glo measures the ATP left after a reaction by luminescence.
Experiment [6] has as its target Plasmodium falciparum protein kinase 6 (PK6, PF3D7_1337100) (UniProt Q8IDW1). Nature of the experiment: PfPK6 kinase inhibitors, biochemical, TCAMS library (AID 1159586). The conditions noted are these: recombinant PfPK6, Kinase-Glo ATP depletion luminescence.
Experiment [7] has as its target Protein kinase 7 (PK7), Plasmodium falciparum 3D7 (PF3D7_0213400) (UniProt Q7YTF7). The experiment can be described thus: inhibition of Plasmodium PK7 catalytic activity – biochemical, TCAMS antimalarial set, Kinase-Glo luminescence (AID 1159587). Conditions: recombinant PfPK7, Kinase-Glo ATP depletion luminescence.
Experiment [8] deals with Calcium-dependent protein kinase 4 (Plasmodium falciparum (isolate 3D7)) (UniProt Q8IBS5). The experiment can be described thus: PfCDPK4 kinase inhibitors, biochemical, TCAMS library (AID 1159588; cut-off not given, nearly all actives have IC50 up to about 0.91 µM). The conditions noted are these: recombinant PfCDPK4, Kinase-Glo ATP depletion luminescence.
Sequence of Calcium-dependent protein kinase 4 (Plasmodium falciparum (isolate 3D7)) (Q8IBS5 whole entry, looked up): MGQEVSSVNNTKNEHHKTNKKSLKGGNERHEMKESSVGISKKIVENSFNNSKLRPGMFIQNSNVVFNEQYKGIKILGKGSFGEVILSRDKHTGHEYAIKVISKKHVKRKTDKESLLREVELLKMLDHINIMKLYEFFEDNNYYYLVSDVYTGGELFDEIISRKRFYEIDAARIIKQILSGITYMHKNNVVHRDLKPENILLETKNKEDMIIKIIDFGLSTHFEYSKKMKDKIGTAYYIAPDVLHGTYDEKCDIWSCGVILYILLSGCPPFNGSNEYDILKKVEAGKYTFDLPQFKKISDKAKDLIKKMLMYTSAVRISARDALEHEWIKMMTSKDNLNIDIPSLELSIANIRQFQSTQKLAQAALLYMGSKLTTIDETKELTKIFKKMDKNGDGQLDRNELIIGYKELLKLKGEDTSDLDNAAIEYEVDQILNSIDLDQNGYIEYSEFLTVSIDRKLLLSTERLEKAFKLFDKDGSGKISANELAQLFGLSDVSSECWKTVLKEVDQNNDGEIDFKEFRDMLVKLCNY

Sequence of L-lactate dehydrogenase (Plasmodium falciparum (isolate CDC / Honduras)) (Q27743 whole entry, looked up): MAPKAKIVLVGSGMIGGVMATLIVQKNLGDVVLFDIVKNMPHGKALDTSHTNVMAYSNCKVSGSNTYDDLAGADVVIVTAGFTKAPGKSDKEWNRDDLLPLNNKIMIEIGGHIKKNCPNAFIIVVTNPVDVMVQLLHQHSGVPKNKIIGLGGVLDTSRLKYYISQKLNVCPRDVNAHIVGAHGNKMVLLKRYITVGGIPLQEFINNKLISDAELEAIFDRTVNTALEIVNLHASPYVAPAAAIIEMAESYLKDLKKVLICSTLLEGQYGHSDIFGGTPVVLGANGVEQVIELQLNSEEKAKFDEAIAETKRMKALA
Sequence of Protein kinase 7 (PK7), Plasmodium falciparum 3D7 (PF3D7_0213400) (Q7YTF7 1-343): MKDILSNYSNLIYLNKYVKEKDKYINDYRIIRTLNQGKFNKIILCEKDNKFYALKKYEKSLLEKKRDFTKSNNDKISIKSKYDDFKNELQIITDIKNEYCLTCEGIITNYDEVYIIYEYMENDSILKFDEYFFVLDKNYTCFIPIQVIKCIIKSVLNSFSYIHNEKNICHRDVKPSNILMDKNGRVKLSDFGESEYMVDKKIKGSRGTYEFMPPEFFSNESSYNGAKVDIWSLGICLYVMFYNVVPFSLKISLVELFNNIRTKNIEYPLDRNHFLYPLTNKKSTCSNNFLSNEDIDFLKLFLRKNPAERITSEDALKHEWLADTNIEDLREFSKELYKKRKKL
Sequence of Calcium-dependent protein kinase 1 (Plasmodium falciparum (isolate 3D7)) (P62344 whole entry, looked up): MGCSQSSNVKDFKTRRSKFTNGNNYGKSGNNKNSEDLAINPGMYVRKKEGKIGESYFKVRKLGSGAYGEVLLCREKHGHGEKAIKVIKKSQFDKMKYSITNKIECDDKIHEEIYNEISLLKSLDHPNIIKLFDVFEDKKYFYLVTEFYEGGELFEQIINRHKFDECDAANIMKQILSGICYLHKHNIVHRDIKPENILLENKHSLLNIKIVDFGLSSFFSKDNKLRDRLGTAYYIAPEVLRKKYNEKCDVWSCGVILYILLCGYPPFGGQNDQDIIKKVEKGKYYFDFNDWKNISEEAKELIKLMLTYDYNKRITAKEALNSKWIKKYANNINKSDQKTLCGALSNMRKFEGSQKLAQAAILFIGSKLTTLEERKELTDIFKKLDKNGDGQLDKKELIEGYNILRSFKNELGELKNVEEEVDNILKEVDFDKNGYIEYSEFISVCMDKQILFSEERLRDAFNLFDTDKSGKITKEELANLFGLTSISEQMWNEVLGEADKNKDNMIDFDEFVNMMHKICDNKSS
Sequence of Plasmodium falciparum protein kinase 6 (PK6, PF3D7_1337100) (Q8IDW1 1-305): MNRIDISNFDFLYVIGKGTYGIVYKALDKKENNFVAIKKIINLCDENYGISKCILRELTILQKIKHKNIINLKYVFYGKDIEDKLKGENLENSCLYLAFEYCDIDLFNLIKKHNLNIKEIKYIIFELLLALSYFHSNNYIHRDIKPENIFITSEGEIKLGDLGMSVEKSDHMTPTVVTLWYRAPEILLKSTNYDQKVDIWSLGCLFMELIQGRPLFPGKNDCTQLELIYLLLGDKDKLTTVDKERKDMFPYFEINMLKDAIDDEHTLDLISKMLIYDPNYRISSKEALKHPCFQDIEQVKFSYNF

For orientation: inhibition means the change of the read-out against control, counted positive when it falls. `COc1ccc2nccc([C@@H](O)CN3CCC(NCc4ccc5sc(=O)[nH]c5c4)CC3)c2c1`: the results for the growth inhibition in experiment [1] and in experiment [4] were -3% and 98% (active), respectively. The inhibition in experiment [2] was 1%; in experiment [3] it was -3%. The outcome in experiment [5], in experiment [6], in experiment [7] and in experiment [8] was inactive.

Take `O=C(NC1CCN(c2ccnc(Nc3ccc(F)cc3)n2)C1)c1cc2ccccc2s1` (stereo not given): the growth inhibition is 80% (active) in experiment [1] and 99% (active) in experiment [4]. Further, the inhibition was 6% in experiment [2] and -8% in experiment [3]. Also, the result in experiment [5], in experiment [6], in experiment [7] and in experiment [8] was inactive.

On to `Cc1cc(NN=Cc2ccccc2)c2cc(C(F)(F)F)ccc2n1`, for which the growth inhibition in experiment [1] is 97% (active); in experiment [4], 101% (active). Further, the values for the inhibition in experiment [2] and in experiment [3] were 30% and -6%, respectively. Further, the result in experiment [5], in experiment [6], in experiment [7] and in experiment [8] was inactive.

`COc1ccc(NS(=O)(=O)c2ccccc2Br)cc1N1CCN(C)CC1`: the growth inhibition is 3% in experiment [1] and 94% (active) in experiment [4]. The inhibition was 2% in experiment [2] and -3% in experiment [3]. Also, the outcome in experiment [5], in experiment [6], in experiment [7] and in experiment [8] was inactive.

Consider `Cc1ccc(NC(C)C(=O)Nc2ccccc2)cc1S(=O)(=O)N1CCCCCC1` (stereo not given), for which the growth inhibition in experiment [1] is 97% (active); in experiment [4] it was 99% (active). Besides, the inhibition in experiment [2] is 12%; in experiment [3], -4%. Also, the outcome in experiment [5], in experiment [6], in experiment [7] and in experiment [8] was inactive.

In the case of `Cc1cc(F)ccc1Oc1nc(Nc2ccc(N3CCOCC3)c(F)c2)nc2c1S(=O)(=O)CCC2`, the growth inhibition was 98% (active) in experiment [1] and 96% (active) in experiment [4]. Moreover, the inhibition in experiment [2] was 10%; in experiment [3], 0%. Also, the result in experiment [5], in experiment [6], in experiment [7] and in experiment [8] was inactive.

Regarding `O=C(NCc1ccccc1S(=O)c1ccccc1CO)C(F)(F)F` (stereo not given), the growth inhibition in experiment [1] is 2%; in experiment [4], 98% (active). For the same compound, the values for the inhibition in experiment [2] and in experiment [3] were 50% (active) and 0%, respectively. In addition, the outcome in experiment [5], in experiment [6], in experiment [7] and in experiment [8] was inactive.

Turning to `COc1ccc(CCNCCCCCCNCCc2cccc([N+](=O)[O-])c2)cc1OC`, the growth inhibition in experiment [1] is -3%; in experiment [4], 93% (active). The values for the inhibition in experiment [2] and in experiment [3] were 13% and -6%, respectively. For the same compound, the result in experiment [5], in experiment [6], in experiment [7] and in experiment [8] was inactive.

`CCCCCCNc1cc(C)nc2ccc(OC)cc12`: the growth inhibition is 94% (active) in experiment [1] and 100% (active) in experiment [4]. In addition, the inhibition in experiment [2] is 19%; in experiment [3], -2%. Further, the outcome in experiment [5], in experiment [6], in experiment [7] and in experiment [8] was inactive.

Turning to `CC(C)(C)OC(=O)[C@H](CC(N)=O)NC(=O)c1ccc(-c2ccc(-c3nc4ccc(C(F)(F)F)cc4[nH]3)s2)cc1`, the figures for the growth inhibition in experiment [1] and in experiment [4] were 88% (active) and 94% (active), respectively. The inhibition in experiment [2] was 62% (active); in experiment [3], -2%. Also, the result in experiment [5], in experiment [6], in experiment [7] and in experiment [8] was inactive.

In the case of `Cc1ccc(CN2CCCN(Cc3cccc(NC(=O)c4cc5ccccc5s4)c3)CC2)cc1C`, the growth inhibition in experiment [1] was 33%; in experiment [4] it was 92% (active). For the same compound, the inhibition in experiment [2] is 44%; in experiment [3], -3%. For the same compound, the outcome in experiment [5], in experiment [6], in experiment [7] and in experiment [8] was inactive.

`Cc1noc(-c2ccccc2)c1CN1CCCC2(CC(C(=O)NCc3cccc(F)c3F)=NO2)C1` (stereo not given): the growth inhibition in experiment [1] is 28%; in experiment [4], 85% (active). Moreover, the inhibition in experiment [2] and in experiment [3] was -1% throughout. The result in experiment [5], in experiment [6], in experiment [7] and in experiment [8] was inactive.

On to `O=C(NCCN1CCCC1)N1CCCN(c2ncnc3cc(-c4ccc(Cl)cc4)sc23)CC1`, for which the growth inhibition was 32% in experiment [1] and 96% (active) in experiment [4]. The inhibition is 13% in experiment [2] and 6% in experiment [3]. Moreover, the result in experiment [5], in experiment [6], in experiment [7] and in experiment [8] was inactive.

Consider `O=C(/C=C/c1ccc(Cl)c(Cl)c1)N1CCC(CCN2CCC(c3c[nH]c4cc5c(cc34)OCO5)CC2)CC1`, for which the growth inhibition in experiment [1] was 65% (active); in experiment [4], 99% (active). Moreover, the inhibition in experiment [2] is 46%; in experiment [3], -4%. Further, the result in experiment [5], in experiment [6], in experiment [7] and in experiment [8] was inactive.

On to `CS(=O)(=O)c1ccc(CNCc2ccc(-c3cccc(-c4nc5ccccc5[nH]4)c3)cc2)cc1`, for which the growth inhibition in experiment [1] was 88% (active); in experiment [4], 100% (active). Moreover, the inhibition in experiment [2] was 17%; in experiment [3] it was -7%. Besides, the outcome in experiment [5], in experiment [6], in experiment [7] and in experiment [8] was inactive.

Turning to `O=S(=O)(NCCCN1CCOCC1)c1ccc2nccc(Nc3ccc(Oc4ccccc4)cc3)c2c1`, the growth inhibition is 92% (active) in experiment [1] and 95% (active) in experiment [4]. The results for the inhibition in experiment [2] and in experiment [3] were 1% and -2%, respectively. For the same compound, the result in experiment [5], in experiment [6], in experiment [7] and in experiment [8] was inactive.

In the case of `CN(CCc1ccccn1)c1cccc2c1nc(-c1cccnc1)n2CCNCc1ccccc1`, the results for the growth inhibition in experiment [1] and in experiment [4] were 97% (active) and 90% (active), respectively. In addition, the values for the inhibition in experiment [2] and in experiment [3] were 12% and 2%, respectively. Besides, the outcome in experiment [5], in experiment [6], in experiment [7] and in experiment [8] was inactive.

With `CC(C)C(C(=O)n1ncc2c3c(N)nc(N)nc3ccc21)C(C)C`, the growth inhibition is 8% in experiment [1] and 98% (active) in experiment [4]. In addition, the values for the inhibition in experiment [2] and in experiment [3] were 67% (active) and -8%, respectively. Also, the outcome in experiment [5], in experiment [6], in experiment [7] and in experiment [8] was inactive.

For `CC(=O)COc1c(C2CCN(CCCCNC(=O)c3ccc(-c4ccc(C(F)(F)F)cc4)cc3)CC2)ccc2c1CCCC2`, the growth inhibition in experiment [1] was 53% (active); in experiment [4], 99% (active). Also, the results for the inhibition in experiment [2] and in experiment [3] were 100% (active) and -7%, respectively. In addition, the result in experiment [5], in experiment [6], in experiment [7] and in experiment [8] was inactive.

As for `COc1cc(NC(=O)N2CCOC(CCN3CCC(c4ccccc4)CC3)(c3ccc(Cl)c(Cl)c3)C2)cc(OC)c1OC` (stereo not given), the growth inhibition is 73% (active) in experiment [1] and 93% (active) in experiment [4]. The values for the inhibition in experiment [2] and in experiment [3] were 15% and -2%, respectively. Moreover, the result in experiment [5], in experiment [6], in experiment [7] and in experiment [8] was inactive.
